High-throughput results: PubChem, National Center for Advancing Translational Sciences (NCATS)
This is a sample that favours compounds with a hit; in the whole collection about 15% have one here.
Pf growth 48h: P. falciparum growth inhibition at 48 hours (one generation). P. falciparum luciferase growth in erythrocytes, 48 h. Potency, µM (highest dose often 28.7 µM), most hits filed as inhibitors. 310,000 tested, 5.9% active
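Compounds are pin-transferred into medium, infected erythrocytes (2% hematocrit, 0.1% parasitemia final) are added, and plates sit one parasite generation at 37 C in 5% CO2. Detection reagent is then added and luminescence measured.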
HCV inh: HCV inhibition. Potency, µM (doses to about 41.8 µM), hits mostly inhibitors. 340,000 tested, 3.4% active. AID 651820. Huh7.5.1 HCVcc-Cre infection, luciferase reporter, 44 h
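Compounds are dispensed onto cells plated 4 h earlier at 1,000 per well, with HCVcc-Cre virus (about 0.5 moi) added next. Following 44 h of culture, luminescent signal is measured for 15 sec after 15 min with substrate at room temperature.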
Pf growth 96h: P. falciparum growth inhibition at 96 hours. P. falciparum luciferase reporter growth, 96 h. Potency, µM (top dose mostly 28.7 µM), usual class: inhibitors. 320,000 tested, 6.9% active
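Erythrocytes infected with luciferase-expressing P. falciparum were dispensed at 2% hematocrit and 0.05% parasitemia (final), then incubated with compounds 96 hours at 37 C in 5% CO2. Luminescence after detection reagent addition reported growth.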
SARS PLpro yeast: blocks SARS-CoV papain-like protease in a yeast assay | 330,000 tested, 0.19% active | Potency, µM (highest dose often 32.9 µM), usual class: activators | S. cerevisiae expressing SARS-CoV PLpro, growth rescue; calls by dose curve; also: nearly all actives have a fitted effect of over 55% in size
Sm TGR inh: blocks Schistosoma mansoni thioredoxin glutathione reductase; Q962Y6; purified TGR, DTNB reduction, TNB absorbance 405 nm; AID 485364; 360,000 tested, 3% active; Potency, µM (series often up to 114 µM), actives largely listed as inhibitors; also: nearly all actives have a fitted effect of over 60% in size
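TGR 20 nM + NADPH 100 uM (dispensed conc.), cpd preinc 15 min RT; start with NADPH (500 uM addition) then DTNB (15 mM addition). Kinetic TNB absorbance, 405 nm filter. Four-parameter Hill fit across titration.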
HCMV inh: human cytomegalovirus inhibition; HFF cells, HCMV-luciferase reporter, 72 h; active compounds read low; activity change, negative = inhibition, % at 57.5 µM; 410,000 tested, 4.5% active; in the data active = activity change below about -60%; inconclusive = no clear call, values can overlap the other calls; inactive = above about -39%
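Steps: HFFs plated, 16 h 37C; compounds added; HCMV-luciferase added to MOI 1 PFU/cell; 72 h 37C; OneGlo reagent, 5 min room temperature; luminescence read, normalized to controls.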
Of the large screens only hits and unclear results are named; the others gave an inactive call. Unless noted, calls follow the shape of the dose curve; as a rule, active = well fitted curve in the direction sought with a large enough effect; inconclusive = small, poorly fitted or top-dose-only effect, or another doubt; inactive = no such curve, though single readings can be large; an effect the other way counts as inactive or inconclusive.

CCc1nc2ccc(C(=O)NCCc3ccco3)cc2nc1CC	HCV inh inconclusive, Pf growth 96h inconclusive (no result: HCMV inh)
CCOC(=O)c1cc(C#N)c(N2CCN(C(=O)c3cccc(C(F)(F)F)c3)CC2)nc1C(F)(F)F	Pf growth 48h 5.9µM, HCV inh 8.9µM, Pf growth 96h inconclusive, HCMV inh inconclusive
CN(NC(=S)Nc1ccc(OC(F)F)cc1)C(=S)Nc1ccc(OC(F)F)cc1	HCV inh inconclusive
COc1ccc(CNC(=O)COC(=O)CN2C(=O)NC3(CCCC3)C2=O)cc1	Pf growth 48h inconclusive
Cc1nc(C(F)(F)F)c(C(=O)N/N=C(\N)c2ccccn2)s1	Pf growth 48h inconclusive, HCV inh 12.6µM, Pf growth 96h inconclusive
NCCCC[C@H]1CN=C(N)N1CCC12CC3CC(CC(C3)C1)C2	Pf growth 48h 9.3µM, Pf growth 96h 3.7µM
Cc1c(C(=O)N2CCCCC2)c(S(=O)(=O)NCc2ccc(N(C)C)cc2)c(C)n1C	Pf growth 96h 0.83µM
CNc1nc(N)c([N+](=O)[O-])c(Nc2cccc(Cl)c2)n1	HCV inh 8.9µM
O=C(Nc1nc(-c2ccc(Cl)cc2)cs1)c1cccnc1	none (no result: Pf growth 96h)
CC(=O)c1ccc(NC(=O)CNC2CCCCC2)cc1	none
CC1(c2ccccc2)NC(=O)N(CC(=O)N2CCc3ccccc32)C1=O (stereo unspecified)	none (no result: Pf growth 48h, HCV inh, Pf growth 96h, SARS PLpro yeast, Sm TGR inh)
Cc1cccc(S(=O)(=O)c2c(N)n(Cc3ccco3)c3nc4ccccc4nc23)c1	Pf growth 48h 8.28µM, Sm TGR inh 17.8µM (no result: HCMV inh)
COC(=O)C1CSC(C(=O)OC)N1C(=O)CN1CCN(c2ccccc2)CC1 (stereo unspecified)	Pf growth 96h inconclusive
Cc1c(Cl)cccc1NC(=S)Nc1ccc(S(=O)(=O)Nc2ncccn2)cc1	none (no result: Pf growth 48h, Pf growth 96h, Sm TGR inh)
NS(=O)(=O)c1ccc(CNC(=S)Nc2ccc(Cl)c(Cl)c2)cc1	HCMV inh -74
COCc1nc(-c2ccc(-c3ccccc3)nc2OC)no1	HCV inh 14µM, Pf growth 96h inconclusive
Cc1csc(NC(=O)CSc2nc3[nH]c(=O)cc(O)c3s2)n1	HCV inh 10µM, HCMV inh inconclusive (no result: Pf growth 48h, Pf growth 96h, SARS PLpro yeast, Sm TGR inh)
CC1CN(C(=O)/C=C/c2ccc([N+](=O)[O-])s2)CC(C)O1 (stereo unspecified)	Pf growth 48h inconclusive, HCV inh inconclusive, Pf growth 96h inconclusive, Sm TGR inh 20µM, HCMV inh -68
CCCNC(=O)c1ccc2nc(-c3ccccc3)c(-c3ccccc3)nc2c1	Pf growth 48h 5.2µM, HCV inh inconclusive, Pf growth 96h inconclusive
Cc1c(Cc2ccccc2)c(=O)oc2cc(OCC(=O)NCC3CCC(C(=O)O)CC3)ccc12 (stereo unspecified)	Pf growth 48h inconclusive, HCV inh inconclusive, Pf growth 96h 12µM
COc1ccc(NS(=O)(=O)c2cc(NC(=O)c3ccc(C)s3)ccc2N2CCOCC2)cc1	Pf growth 48h inconclusive, Pf growth 96h 13µM
Cn1nnnc1SCC1=C(C(=O)O)N2C(=O)C(NC(=O)Cn3nc(C(F)F)cc3C3CC3)C2SC1 (stereo unspecified)	Sm TGR inh 3.55µM
Clc1cccc(CSc2ccc(-c3ccco3)nn2)c1	Sm TGR inh 7.1µM
CC(=O)c1c(C)[nH]c(C(=O)OCC(=O)c2c[nH]c3ccccc23)c1C	Pf growth 48h inconclusive, HCV inh inconclusive
Cc1c(N2CCCCC2)[nH]c2ccccc12	none (no result: Pf growth 48h, HCV inh, Pf growth 96h, SARS PLpro yeast, Sm TGR inh)
COc1ccc(NC(=O)c2c(NCc3cccc(OC)c3)sc3c2CCCC3)cc1	HCMV inh inconclusive (no result: Pf growth 48h, HCV inh, Pf growth 96h, SARS PLpro yeast)
CC(C)N=C(NC#N)SCc1ccc(Br)cc1	Pf growth 48h inconclusive, Pf growth 96h 13.1µM
N#Cc1c(N2CCN(C(=O)c3ccco3)CC2)nc(-c2ccccc2)c2c1CCCC2	Pf growth 48h inconclusive, HCV inh inconclusive, HCMV inh -78
CCN(Cc1ccccc1)Cc1c(O)ccc2c(=O)c(-c3ccccc3)c(C(F)(F)F)oc12	none (no result: Pf growth 48h, HCV inh, Pf growth 96h, SARS PLpro yeast)
